About 83,000 compounds went through this panel and 20% of them were active in at least one assay; those are over-represented in the sample as a whole.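 Percent growth is the endpoint: 0 to 100 indicates growth inhibition (40 means 60% inhibition), 0 means no net growth, and negative values indicate cell death.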 A number with no mark means an inactive call. Calls of active or inactive are those of the source. How the source made its calls: active means growth percent below 10; inactive means the rest.
Legend:
Experiment in all cases: NCI-60 one-dose screen, 48 h (100 = growth as untreated, 0 = no growth, -100 = all killed)
Settings in all cases: 10 µM unless noted
SK-MEL-2 melanoma = tested on: SK-MEL-2 melanoma
EKVX NSCLC = tested on: EKVX NSCLC
SN12C renal = tested on: SN12C renal
UO-31 renal = tested on: UO-31 renal
TK-10 renal = tested on: TK-10 renal
ACHN renal = tested on: ACHN renal
CAKI-1 renal = tested on: CAKI-1 renal
A498 renal = tested on: A498 renal
CCRF-CEM leukemia = tested on: CCRF-CEM leukemia
MOLT-4 leukemia = tested on: MOLT-4 leukemia
SR leukemia = tested on: SR leukemia
OVCAR-8 ovarian = tested on: OVCAR-8 ovarian
OVCAR-5 ovarian = tested on: OVCAR-5 ovarian
OVCAR-4 ovarian = tested on: OVCAR-4 ovarian
SK-OV-3 ovarian = tested on: SK-OV-3 ovarian
IGROV1 ovarian = tested on: IGROV1 ovarian
OVCAR-3 ovarian = tested on: OVCAR-3 ovarian
HS 578T breast = tested on: HS 578T breast
NCI/ADR-RES ovarian = tested on: NCI/ADR-RES ovarian

| SMILES | growth (SK-MEL-2 melanoma) | growth (EKVX NSCLC) | growth (SN12C renal) | growth (UO-31 renal) | growth (TK-10 renal) | growth (ACHN renal) | growth (CAKI-1 renal) | growth (A498 renal) | growth (CCRF-CEM leukemia) | growth (MOLT-4 leukemia) | growth (SR leukemia) | growth (OVCAR-8 ovarian) | growth (OVCAR-5 ovarian) | growth (OVCAR-4 ovarian) | growth (SK-OV-3 ovarian) | growth (IGROV1 ovarian) | growth (OVCAR-3 ovarian) | growth (HS 578T breast) | growth (NCI/ADR-RES ovarian) |
| --- | --- | --- | --- | --- | --- | --- | --- | --- | --- | --- | --- | --- | --- | --- | --- | --- | --- | --- | --- |
| Cc1cccc(NCc2cn(-c3ccc(C(=O)O)cc3)nc2-c2ccc(C(=O)O)cc2)n1 | 120% | 102% | 101% | 88% | 102% | 103% | 95.7% | 95.5% | 104% | 105% | 111% | 110% | 95.2% | 105% | 110% | 105% | 106% | 96.9% | 108% |
| NC(=O)C1(Nc2ccc(Br)cc2)CCCC1 | 101% | 92% | 102% | 86.3% | 104% | 101% | 103% | 99.8% | 99.8% | 99% | 84.3% | 102% | 96.7% | 115% | 103% | 108% | 113% | 111% | 111% |
| Cc1c(C(=O)/C=C/Nc2c(Cl)cc(S(N)(=O)=O)cc2Cl)sc2nc3ccccc3n12 | 109% | 106% | 102% | 89.2% | 111% | 99% | 98.5% | 101% | 102% | 106% | 110% | 101% | 106% | 116% | 111% | 111% | 107% | 105% | 110% |
| O=C1c2cccc3cccc(c23)C(=O)N1Nc1nc(NC2CCCCC2)nc(N2CCOCC2)n1 | 109% | 90% | 93.9% | 69.1% | 129% | 89.7% | 76.5% | 127% | 90.1% | 90% | 91% | 99% | 95.6% | 106% | 95.7% | 90.3% | 103% | 99.4% | 99.8% |
| COc1c(N2CC3CCCN(C(C)=O)C3C2)c(F)cc2c(=O)c(C(=O)N[C@H]3C(O)[C@@H](O)C(CO)O[C@H]3O)cn(C3CC3)c12 (some centres undefined) | 111% | 103% | 98.9% | 92.2% | 105% | 105% | 101% | 103% | 105% | 116% | 108% | 107% | 104% | 110% | 115% | 114% | 109% | 105% | 110% |
| COc1cccc2c(=O)c3c(sc12)c(NCCCN)nc1ccccc13 | 103% | 63.6% | 48.4% | 27.7% | 65.6% | 29.4% | 27.5% | 25.2% | 14.7% | 8.43% (active) | -7.22% (active) | 34.8% | 77.9% | 21.8% | 64.7% | 39.3% | 39.1% | 60% | 46% |
| CC1=C([Se]CC(OC(=O)[C@@H](CSSC(C)(C)C)NC(=O)OC(C)(C)C)C(=O)NC(C)(C)C)C(=O)c2ccccc2C1=O (some centres undefined) | 7.82% (active) | -74.2% (active) | -73.3% (active) | 15.4% | -96% (active) | -83% (active) | -52.1% (active) | -28.9% (active) | -21.6% (active) | 15.8% | 22% | -73.7% (active) | -75.8% (active) | -92.9% (active) | -100% (active) | 8.36% (active) | -99.2% (active) | -11.2% (active) | -78.9% (active) |
| O=c1c2cc(F)ccc2sc2c(NCCN3CCOCC3)nc3ccccc3c12 | 110% | 91.6% | 72.8% | 42% | 79.2% | 64.7% | 33.2% | 58.3% | 57% | 52.1% | 28.3% | 81.4% | 89.5% | 67.5% | 85% | 74.6% | 76.8% | 63.3% | 72.5% |
| Cc1ccc2c(n1)C(=O)C(Cl)=C(Nc1ccccc1C(C)C)C2=O | 64% | 95.8% | 23.7% | 57% | 165% | 49.2% | 35% | 99.7% | 35.7% | 31.9% | 33.4% | 67.5% | 85.9% | 28.4% | 79.7% | 63.9% | -3.79% (active) | 100% | 85.8% |
| Cc1cccc2c1S/C(=C/c1ccc([N+](=O)[O-])cc1)C2=O | 103% | 103% | 98.8% | 80.4% | 166% | 102% | 90.6% | 59.8% | 101% | 94.5% | 86.8% | 105% | 41.3% | 112% | 88.2% | 82.7% | 105% | 99.7% | 110% |
| N[C@@H](Cc1ccccc1)[C@@H](O)C(=O)NCc1ccc(F)cc1 | 117% | 103% | 93.4% | 90.8% | 105% | 108% | 91.3% | 96.2% | 111% | 109% | 95.1% | 104% | 98.7% | 103% | 120% | 107% | 117% | 104% | 110% |
| CCn1cnc2c1c(=O)[nH]c(=O)n2CC1CCC(CNS(=O)(=O)c2ccc(OC3CCOCC3)c(F)c2)CC1 (centres undefined) | 74.8% | 68.1% | 62.9% | 55.2% | 33.7% | 72.2% | 46.2% | 67.1% | 52.6% | 63% | 49.6% | 60.5% | 64.1% | 42% | 31.9% | 62.6% | 60.5% | 15.9% | 95.8% |
| Cc1cccc2c3c(sc12)C(c1ccc(Cl)cc1)C(C#N)=C(N)O3 (centres undefined) | 45.7% | 44.5% | 25.2% | 39% | 71.7% | 25.2% | 8.51% (active) | -6.58% (active) | 13.2% | 11.9% | 15.8% | 22.2% | 23.3% | 58.4% | 60.1% | 23.8% | -17.3% (active) | 15.9% | 9.13% (active) |
| CN(C)CCN1CCN(c2ncccc2C2Nc3ccccc3-n3cccc32)CC1 (centres undefined) | 124% | 102% | 101% | 77.8% | 103% | 105% | 85.4% | 86.7% | 102% | 98.2% | 98.3% | 101% | 100% | 113% | 107% | 105% | 115% | 95.7% | 104% |
| Nc1nc2ccccc2c2c(=O)c3cc(F)ccc3sc12 | 110% | 91.5% | 101% | 91.3% | 110% | 101% | 107% | 89.7% | 105% | 101% | 101% | 106% | 102% | 101% | 108% | 103% | 113% | 101% | 97.5% |
| CS(=O)(=O)Nc1cc(-c2ccc3ncnc(Nc4cccc(Cl)c4F)c3c2)cnc1Cl | 28.4% | 44.7% | 37.4% | 28.8% | 34.8% | 66.5% | 19.8% | -32.5% (active) | 30.4% | 27.3% | 43.5% | 60.8% | 38.3% | 77.2% | 30.5% | -8.72% (active) | 25% | -3.32% (active) | 86.9% |

— PubChem BioAssay (NCI)
